Data as given in PubChem BioAssay (Tox21).
A number with no mark means an inactive call. Records with an inconclusive call do not appear. Activity calls are given as the source filed them. The call rests on the fitted dose curve.

These molecules were tested against Acetylcholinesterase (Homo sapiens) (UniProt P22303) (assay: Acetylcholinesterase (AChE) small molecule antagonists: enzyme-based qHTS assay (AID 1347397; further: nearly all actives have a fitted effect of over 55% in size)). Conditions: Potency: AChE enzyme activity inhibition; outcome: AChE enzyme activity inhibition; series mostly up to 115 µM; activity change, negative = inhibition: at the top concentration.
In short: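 Colorimetric DTNB readout of acetylthiocholine hydrolysis, 10 min at room temperature, after 30 min room-temperature exposure of 50 mU/mL recombinant human enzyme to compound; DMSO vehicle control.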
On the % scale 0 is the no-effect control and ±100 the full control effect.

Sequence of Acetylcholinesterase (Homo sapiens) (P22303 whole entry, looked up): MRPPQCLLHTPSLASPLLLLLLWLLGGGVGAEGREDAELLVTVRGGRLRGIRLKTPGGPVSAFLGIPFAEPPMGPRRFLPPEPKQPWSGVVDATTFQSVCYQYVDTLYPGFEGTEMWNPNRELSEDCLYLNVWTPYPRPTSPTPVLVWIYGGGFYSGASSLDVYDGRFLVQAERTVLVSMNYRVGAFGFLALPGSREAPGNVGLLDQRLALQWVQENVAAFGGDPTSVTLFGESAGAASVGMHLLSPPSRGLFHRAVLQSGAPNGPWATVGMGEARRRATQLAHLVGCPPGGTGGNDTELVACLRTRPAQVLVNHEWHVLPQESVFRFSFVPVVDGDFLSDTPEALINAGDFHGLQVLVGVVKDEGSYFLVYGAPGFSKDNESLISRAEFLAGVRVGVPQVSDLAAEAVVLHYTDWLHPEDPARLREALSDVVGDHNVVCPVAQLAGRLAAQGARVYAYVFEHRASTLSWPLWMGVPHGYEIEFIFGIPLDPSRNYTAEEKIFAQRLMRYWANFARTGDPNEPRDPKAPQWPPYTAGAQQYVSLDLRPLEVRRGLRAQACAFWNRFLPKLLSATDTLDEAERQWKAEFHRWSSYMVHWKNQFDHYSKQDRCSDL

| Compound | activity change, negative = inhibition | Potency |
| --- | --- | --- |
| O=NN(CCCl)C(=O)NCCCl | -0.27% [at 53 µM] |  |
| O=C=NCC1CCCC(CN=C=O)C1 (stereo not given) | 0.774% |  |
| CC1=C(C(=O)OC(C)C)C(c2cccc([N+](=O)[O-])c2)C(C(=O)OC2CN(C(c3ccccc3)c3ccccc3)C2)=C(N)N1 (stereo not given) | -1.22% [at 53 µM] |  |
| CCCCCCCCCCCc1ccccc1 | 0.273% |  |
| CC(C)=CC(=O)O | 0.0039% |  |
| CCCCCC/C=C/C=O | -0.132% |  |
| CCCCCCCCCOC(=O)CCCCC(=O)OCCCCCCC | 0.276% |  |
| CNc1ccc([N+](=O)[O-])cc1 | 73.6% |  |
| OCC1CCCO1 (stereo not given) |  | inactive |
| O=[N+]([O-])c1ccc(CO)cc1 | 0.409% |  |
| Cc1cc(NC(=O)C(=O)O)cc(C)c1Oc1ccc(O)c2c1CCC2 | 2.23% |  |
| COc1ccccc1N1CCN(CC(O)COc2cccc3ccccc23)CC1 (stereo not given) | -5.2% [at 53 µM] |  |
| CC(=O)Nc1ccc2c(c1)Cc1cc(NC(C)=O)ccc1-2 | 0.207% |  |
| CCOC(=O)/C=C\C(=O)OCC |  | inactive |
| CC(=O)c1ccc(O)c(C(N)=O)c1 | -0.146% [at 53 µM] |  |
| O=C(O)C1=NN(c2ccc(S(=O)(=O)O)cc2)C(=O)C1 |  | inactive |
| CNCCC(Oc1ccccc1OC)c1ccccc1 (stereo not given) | -2.35% [at 53 µM] |  |
| CC(=O)Oc1ccc([N+](=O)[O-])cc1CCl | 46.5% |  |
| C[C@H]1[C@@H](c2ccccc2)NC(=O)N1C | 0.0128% |  |

| Compound | activity change, negative = inhibition | Potency |
| --- | --- | --- |
| CCCC(C)C(=O)OCC (stereo not given) | 1.99% |  |
| O=C(O)c1ccccc1C(=O)OCc1ccccc1 | 0.426% |  |
| Nc1cc(S(=O)(=O)O)ccc1S(=O)(=O)O | 4.28% |  |
| COc1ccc(C(=O)c2ccccc2)c(O)c1 |  | inactive |
| CCCCNc1ccccc1 | 1.96% |  |
| NCc1cccc(CN)c1 |  | inactive |
| OC1CCCCC1 |  | inactive |
| O=C1CCCCCCCCCCCCCC1 | 0.138% |  |
| CN(C)c1ccc(N=NS(=O)(=O)O)cc1 | 90.2% |  |
| CCCCCCCCCCCC | 2.2% |  |
| NC(N)=S |  | inactive |
| CC(C)CCCCCCc1ccc(OCCOCCO)cc1 | 2.2% |  |
| NC1CCCCC1 |  | inactive |
| O=C(O)CN(CC(=O)O)CC(=O)O |  | inactive |
| Nc1c(S(=O)(=O)O)cc(Br)c2c1C(=O)c1ccccc1C2=O |  | inactive |
| COC(=O)C1=C(C)NC(C)=C(C(=O)OCC(C)=O)C1c1ccccc1[N+](=O)[O-] (stereo not given) | 0.406% [at 53 µM] |  |
| CCCCCCCCCCCCCCCCCC(=O)OCC(O)CO (stereo not given) |  | inactive |
| Cc1oc(-c2ccccc2)nc1CCC(=O)c1ccc(CC2SC(=O)NC2=O)cc1 (stereo not given) | -0.541% [at 53 µM] |  |
| CCCN(C1CCN(C(=O)C2CCNCC2)CC1)[C@@H]1CCc2ccc(OC)cc2C1 | -0.696% |  |

What follows are molecules tested against Acetylcholinesterase (Homo sapiens) (UniProt P22303) (assay: Acetylcholinesterase (AChE) small molecule antagonists: fluorescence cell-based qHTS assay (AID 1347398; further: nearly all actives have a fitted effect of over 50% in size)). Conditions: SH-SY5Y cells; Potency: AChE activity; outcome: AChE activity; series mostly up to 115 µM; activity change, negative = inhibition: at the top concentration.
In short: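 Cellular AChE activity read as thiocholine from acetylthiocholine hydrolysis, detected by Thiolite Green fluorescence at 490/520 nm after 40 min at room temperature. Compounds were pre-incubated 30 min at 37 C on adherent SH-SY5Y cells.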

| Compound | activity change, negative = inhibition | Potency |
| --- | --- | --- |
| O=NN(CCCl)C(=O)NCCCl | 9.56% [at 53.7 µM] |  |
| O=C=NCC1CCCC(CN=C=O)C1 (stereo not given) | -6.37% |  |
| CC1=C(C(=O)OC(C)C)C(c2cccc([N+](=O)[O-])c2)C(C(=O)OC2CN(C(c3ccccc3)c3ccccc3)C2)=C(N)N1 (stereo not given) | -3.87% [at 53.7 µM] |  |
| CCCCCCCCCCCc1ccccc1 | -6.07% |  |
| CC(C)=CC(=O)O | 2.71% |  |
| CCCCCC/C=C/C=O | 3.57% |  |
| CCCCCCCCCOC(=O)CCCCC(=O)OCCCCCCC | -0.778% |  |
| CNc1ccc([N+](=O)[O-])cc1 | 0.337% |  |
| OCC1CCCO1 (stereo not given) |  | inactive |
| O=[N+]([O-])c1ccc(CO)cc1 | -0.698% |  |
| COc1ccccc1N1CCN(CC(O)COc2cccc3ccccc23)CC1 (stereo not given) | -9.85% [at 53.7 µM] |  |
| CC(=O)Nc1ccc2c(c1)Cc1cc(NC(C)=O)ccc1-2 | 2.17% |  |
| CCOC(=O)/C=C\C(=O)OCC |  | inactive |
| CC(=O)c1ccc(O)c(C(N)=O)c1 | 20.4% [at 53.7 µM] |  |
| O=C(O)C1=NN(c2ccc(S(=O)(=O)O)cc2)C(=O)C1 |  | inactive |
| CNCCC(Oc1ccccc1OC)c1ccccc1 (stereo not given) | 2.91% [at 53.7 µM] |  |
| CC(=O)Oc1ccc([N+](=O)[O-])cc1CCl | -2.06% |  |
| C[C@H]1[C@@H](c2ccccc2)NC(=O)N1C | -8.65% |  |
| CCCC(C)C(=O)OCC (stereo not given) | -0.646% |  |

| Compound | activity change, negative = inhibition | Potency |
| --- | --- | --- |
| O=C(O)c1ccccc1C(=O)OCc1ccccc1 | 0.616% |  |
| Nc1cc(S(=O)(=O)O)ccc1S(=O)(=O)O | -0.339% |  |
| COc1ccc(C(=O)c2ccccc2)c(O)c1 |  | inactive |
| CCCCNc1ccccc1 | 3.21% |  |
| NCc1cccc(CN)c1 | -4.68% |  |
| OC1CCCCC1 |  | inactive |
| O=C1CCCCCCCCCCCCCC1 | -0.266% |  |
| CN(C)c1ccc(N=NS(=O)(=O)O)cc1 | 24.9% |  |
| CCCCCCCCCCCC | 2.71% |  |
| NC(N)=S |  | inactive |
| CC(C)CCCCCCc1ccc(OCCOCCO)cc1 | -7.31% |  |
| NC1CCCCC1 |  | inactive |
| O=C(O)CN(CC(=O)O)CC(=O)O |  | inactive |
| Nc1c(S(=O)(=O)O)cc(Br)c2c1C(=O)c1ccccc1C2=O |  | inactive |
| COC(=O)C1=C(C)NC(C)=C(C(=O)OCC(C)=O)C1c1ccccc1[N+](=O)[O-] (stereo not given) | -6.83% [at 53.7 µM] |  |
| CCCCCCCCCCCCCCCCCC(=O)OCC(O)CO (stereo not given) |  | inactive |
| Cc1oc(-c2ccccc2)nc1CCC(=O)c1ccc(CC2SC(=O)NC2=O)cc1 (stereo not given) | -13.1% [at 53.7 µM] |  |
| CCCN(C1CCN(C(=O)C2CCNCC2)CC1)[C@@H]1CCc2ccc(OC)cc2C1 | 1.58% |  |

The molecules below were run against Acetylcholinesterase (Homo sapiens) (UniProt P22303) (assay: Acetylcholinesterase (AChE) small molecule antagonists: enzyme-based qHTS assay with human liver microsomes (AID 1347399; further: nearly all actives have a fitted effect of over 60% in size)). Conditions: Potency: qHTS inhibition; outcome: qHTS inhibition; series mostly up to 115 µM; activity change, negative = inhibition: at the top concentration.
In short: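 Recombinant human AChE (50 mU/mL in the enzyme mix) and human liver microsomes (0.25 mg/mL final) were preincubated with compound and NADPH (0.25 mg/mL final) for 30 min at 37 C. Acetylthiocholine/DTNB was then added; thiocholine was read colorimetrically after 10 min at room temperature.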

| Compound | activity change, negative = inhibition | Potency |
| --- | --- | --- |
| O=NN(CCCl)C(=O)NCCCl | -0.0734% [at 53 µM] |  |
| O=C=NCC1CCCC(CN=C=O)C1 (stereo not given) | -0.157% |  |
| CC1=C(C(=O)OC(C)C)C(c2cccc([N+](=O)[O-])c2)C(C(=O)OC2CN(C(c3ccccc3)c3ccccc3)C2)=C(N)N1 (stereo not given) | -2.38% [at 53 µM] |  |
| CCCCCCCCCCCc1ccccc1 | 0.171% |  |
| CC(C)=CC(=O)O | -0.448% |  |
| CCCCCC/C=C/C=O | -0.325% |  |
| CCCCCCCCCOC(=O)CCCCC(=O)OCCCCCCC | -1.05% |  |
| CNc1ccc([N+](=O)[O-])cc1 | 83.7% |  |
| O=C1C=CC(=O)O1 | -0.341% |  |
| OCC1CCCO1 (stereo not given) |  | inactive |
| O=[N+]([O-])c1ccc(CO)cc1 | -0.801% |  |
| Cc1cc(NC(=O)C(=O)O)cc(C)c1Oc1ccc(O)c2c1CCC2 | 1.02% |  |
| COc1ccccc1N1CCN(CC(O)COc2cccc3ccccc23)CC1 (stereo not given) | -5.25% [at 53 µM] |  |
| CC(=O)Nc1ccc2c(c1)Cc1cc(NC(C)=O)ccc1-2 | -1.28% |  |
| CCOC(=O)/C=C\C(=O)OCC |  | inactive |
| CC(=O)c1ccc(O)c(C(N)=O)c1 | -0.142% [at 53 µM] |  |
| O=C(O)C1=NN(c2ccc(S(=O)(=O)O)cc2)C(=O)C1 |  | inactive |
| CNCCC(Oc1ccccc1OC)c1ccccc1 (stereo not given) | -1.01% [at 53 µM] |  |
| CC(=O)Oc1ccc([N+](=O)[O-])cc1CCl | 41.4% |  |
| C[C@H]1[C@@H](c2ccccc2)NC(=O)N1C | -0.646% |  |

| Compound | activity change, negative = inhibition | Potency |
| --- | --- | --- |
| CCCC(C)C(=O)OCC (stereo not given) | 8.16% |  |
| O=C(O)c1ccccc1C(=O)OCc1ccccc1 | -0.945% |  |
| Nc1cc(S(=O)(=O)O)ccc1S(=O)(=O)O | 0.153% |  |
| COc1ccc(C(=O)c2ccccc2)c(O)c1 |  | inactive |
| CCCCNc1ccccc1 | -1.22% |  |
| NCc1cccc(CN)c1 |  | inactive |
| OC1CCCCC1 |  | inactive |
| O=C1CCCCCCCCCCCCCC1 | -1.88% |  |
| CN(C)c1ccc(N=NS(=O)(=O)O)cc1 | 102% |  |
| CCCCCCCCCCCC | -2.24% |  |
| NC(N)=S |  | inactive |
| C=CCNCC=C |  | inactive |
| CC(C)CCCCCCc1ccc(OCCOCCO)cc1 | -3.59% |  |
| NC1CCCCC1 |  | inactive |
| O=C(O)CN(CC(=O)O)CC(=O)O |  | inactive |
| Nc1c(S(=O)(=O)O)cc(Br)c2c1C(=O)c1ccccc1C2=O |  | inactive |
| COC(=O)C1=C(C)NC(C)=C(C(=O)OCC(C)=O)C1c1ccccc1[N+](=O)[O-] (stereo not given) | 10.2% [at 53 µM] |  |
| CCCCCCCCCCCCCCCCCC(=O)OCC(O)CO (stereo not given) |  | inactive |
| Cc1oc(-c2ccccc2)nc1CCC(=O)c1ccc(CC2SC(=O)NC2=O)cc1 (stereo not given) | 1.02% [at 53 µM] |  |
| CCCN(C1CCN(C(=O)C2CCNCC2)CC1)[C@@H]1CCc2ccc(OC)cc2C1 | 0.757% |  |
